Source: PubChem BioAssay
For some assays here: Results with a measured potency or affinity are listed apart. Activity calls are given as the source filed them. Unless noted, the rule behind the calls is not given here.

Legend:
[1] = antimalarial activity against Dd2 strain (AID 2302;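 active = growth inhibition above 50% at the single 2 µM test dose, taken to imply half-maximal potency below 2 µM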;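 note: 0% = DMSO untreated growth and 100% = chloroquine plus artemisinin killed control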); settings: P. falciparum Dd2 in RBCs, LDH growth readout, 72 h; at 2 µM; stronger effect = higher value
[2] = HepG2 cytotoxicity, primary screen, cytotoxicity control for P. falciparum antimalarial project, cell-based, ATP luminescence (AID 2303;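 active = inhibition above 50%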;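 note: 0% = DMSO wells and 100% = digitonin-killed cells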); settings: HepG2 viability, 24-48 h, at 10 µM, stronger effect = higher value
[3] = molecular target: L-lactate dehydrogenase (Plasmodium falciparum (isolate CDC / Honduras)) (UniProt Q27743); assay: PfLDH activity inhibition – cell lysate, 3D7 strain, counter-screen for P. falciparum growth inhibition project (AID 2304);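 note: 0% = vehicle and 100% = reference inhibitor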; settings: P. falciparum 3D7 crude extract, LDH APAD/NBT absorbance; at 2 µM; stronger effect = higher value
[4] = inhibition of 3D7 malaria parasite growth – strain 3D7 (AID 2306);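 note: 0% = DMSO wells and 100% = chloroquine plus artemisinin control wells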; settings: P. falciparum 3D7 erythrocytic growth, LDH absorbance, 72 h; at 2 µM; stronger effect = higher value
[5] = molecular target: Calcium-dependent protein kinase 1 (Plasmodium falciparum (isolate 3D7)) (UniProt P62344); assay: PfCDPK1 kinase inhibitors, biochemical, TCAMS library (AID 1159585; cut-off not given, nearly all actives have IC50 up to about 0.98 µM;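 note: inhibitors leave more ATP so luminescence rises with inhibition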); settings: recombinant PfCDPK1, Kinase-Glo ATP depletion luminescence
[6] = molecular target: Plasmodium falciparum protein kinase 6 (PK6, PF3D7_1337100) (UniProt Q8IDW1); assay: PfPK6 kinase inhibitors, biochemical, TCAMS library (AID 1159586); settings: recombinant PfPK6, Kinase-Glo ATP depletion luminescence
[7] = molecular target: Protein kinase 7 (PK7), Plasmodium falciparum 3D7 (PF3D7_0213400) (UniProt Q7YTF7); assay: inhibition of Plasmodium PK7 catalytic activity – biochemical, TCAMS antimalarial set, Kinase-Glo luminescence (AID 1159587); settings: recombinant PfPK7, Kinase-Glo ATP depletion luminescence
[8] = molecular target: Calcium-dependent protein kinase 4 (Plasmodium falciparum (isolate 3D7)) (UniProt Q8IBS5); assay: PfCDPK4 kinase inhibitors, biochemical, TCAMS library (AID 1159588; cut-off not given, nearly all actives have IC50 up to about 0.91 µM); settings: recombinant PfCDPK4, Kinase-Glo ATP depletion luminescence
Chain of Calcium-dependent protein kinase 4 (Plasmodium falciparum (isolate 3D7)) (Q8IBS5 whole entry, looked up): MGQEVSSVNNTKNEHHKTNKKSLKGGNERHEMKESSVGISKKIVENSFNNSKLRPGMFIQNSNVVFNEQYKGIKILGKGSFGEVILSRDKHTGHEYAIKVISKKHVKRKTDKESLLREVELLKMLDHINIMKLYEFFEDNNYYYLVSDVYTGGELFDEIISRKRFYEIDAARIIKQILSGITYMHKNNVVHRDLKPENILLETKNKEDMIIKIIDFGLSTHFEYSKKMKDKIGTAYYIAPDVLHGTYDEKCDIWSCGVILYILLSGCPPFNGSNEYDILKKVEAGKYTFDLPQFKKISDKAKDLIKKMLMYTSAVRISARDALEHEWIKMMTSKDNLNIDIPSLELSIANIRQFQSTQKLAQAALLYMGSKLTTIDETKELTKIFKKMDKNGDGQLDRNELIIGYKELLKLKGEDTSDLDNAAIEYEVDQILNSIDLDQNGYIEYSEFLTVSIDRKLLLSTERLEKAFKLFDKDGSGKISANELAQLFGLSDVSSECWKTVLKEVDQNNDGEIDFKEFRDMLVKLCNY

Chain of Plasmodium falciparum protein kinase 6 (PK6, PF3D7_1337100) (Q8IDW1 1-305): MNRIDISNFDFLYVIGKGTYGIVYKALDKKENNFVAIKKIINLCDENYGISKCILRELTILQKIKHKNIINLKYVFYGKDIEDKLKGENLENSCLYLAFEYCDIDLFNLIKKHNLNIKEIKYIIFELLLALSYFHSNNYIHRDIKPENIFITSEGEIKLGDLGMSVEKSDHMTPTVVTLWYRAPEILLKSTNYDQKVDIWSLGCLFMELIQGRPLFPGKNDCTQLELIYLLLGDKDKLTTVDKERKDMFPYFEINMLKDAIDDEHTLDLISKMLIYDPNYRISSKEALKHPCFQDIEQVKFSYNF
Chain of Protein kinase 7 (PK7), Plasmodium falciparum 3D7 (PF3D7_0213400) (Q7YTF7 1-343): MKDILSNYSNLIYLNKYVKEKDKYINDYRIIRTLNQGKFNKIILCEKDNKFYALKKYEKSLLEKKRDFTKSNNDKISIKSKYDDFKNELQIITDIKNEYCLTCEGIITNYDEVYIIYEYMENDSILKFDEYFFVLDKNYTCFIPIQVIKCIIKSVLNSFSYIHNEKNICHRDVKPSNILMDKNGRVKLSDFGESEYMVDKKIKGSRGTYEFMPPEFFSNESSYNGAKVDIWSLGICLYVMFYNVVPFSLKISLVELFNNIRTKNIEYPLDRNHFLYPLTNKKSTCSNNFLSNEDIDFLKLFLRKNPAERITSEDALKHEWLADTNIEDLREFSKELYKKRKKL
Chain of Calcium-dependent protein kinase 1 (Plasmodium falciparum (isolate 3D7)) (P62344 whole entry, looked up): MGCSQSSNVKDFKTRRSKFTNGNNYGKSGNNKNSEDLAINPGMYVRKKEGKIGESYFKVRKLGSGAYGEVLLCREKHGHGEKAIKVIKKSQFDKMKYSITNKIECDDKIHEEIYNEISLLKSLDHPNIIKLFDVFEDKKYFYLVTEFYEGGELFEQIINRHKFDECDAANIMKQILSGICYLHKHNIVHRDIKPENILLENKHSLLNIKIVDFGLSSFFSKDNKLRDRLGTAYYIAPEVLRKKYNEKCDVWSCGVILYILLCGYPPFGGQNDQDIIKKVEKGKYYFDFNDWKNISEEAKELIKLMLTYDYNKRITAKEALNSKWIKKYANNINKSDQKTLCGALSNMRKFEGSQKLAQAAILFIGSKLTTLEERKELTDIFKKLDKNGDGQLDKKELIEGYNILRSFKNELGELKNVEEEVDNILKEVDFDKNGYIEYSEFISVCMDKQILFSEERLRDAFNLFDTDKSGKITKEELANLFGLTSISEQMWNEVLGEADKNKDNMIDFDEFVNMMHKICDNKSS
Chain of L-lactate dehydrogenase (Plasmodium falciparum (isolate CDC / Honduras)) (Q27743 whole entry, looked up): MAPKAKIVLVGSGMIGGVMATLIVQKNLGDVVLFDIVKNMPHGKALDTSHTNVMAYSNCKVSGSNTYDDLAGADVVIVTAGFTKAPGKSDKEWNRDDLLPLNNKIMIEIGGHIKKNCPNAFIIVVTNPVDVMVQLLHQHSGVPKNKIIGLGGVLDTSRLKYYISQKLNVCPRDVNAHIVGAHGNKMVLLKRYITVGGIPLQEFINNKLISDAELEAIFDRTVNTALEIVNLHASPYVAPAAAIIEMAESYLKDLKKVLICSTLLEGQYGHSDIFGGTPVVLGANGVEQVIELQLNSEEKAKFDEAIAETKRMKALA

O=C(/C=C/c1ccccc1Cl)Nc1ccc(Br)c(OCCN2CCC(O)(c3ccccc3)CC2)c1
inactive: inhibition [2] 39% | inhibition [3] 0% | outcome [5] | outcome [6] | outcome [7] | outcome [8]
active: growth inhibition [1] 85% | growth inhibition [4] 101%

O=C(Nc1cc2cc(-c3ccc(CN4CCCCC4)cc3)ccc2n2cnnc12)NC1CCCC1
inactive: inhibition [3] -4% | outcome [5] | outcome [6] | outcome [7] | outcome [8]
active: growth inhibition [1] 98% | inhibition [2] 78% | growth inhibition [4] 100%

CCCCOc1cc2[nH]cc(C(=O)OCC)c(=O)c2cc1OCCCC
active: growth inhibition [1] 96% | growth inhibition [4] 97%
inactive: inhibition [2] -9% | inhibition [3] -2% | outcome [5] | outcome [6] | outcome [7] | outcome [8]

O=C(NCCc1cccc(F)c1)c1cc(Br)cc(N2CCN(c3ccncc3)CC2)c1
inactive: inhibition [2] 34% | inhibition [3] 0% | outcome [5] | outcome [6] | outcome [7] | outcome [8]
active: growth inhibition [1] 86% | growth inhibition [4] 100%

N#Cc1ccc2c(c1)CCN(CCC1CCC(NC(=O)/C=C/c3cccc4cc[nH]c34)CC1)CC2 (stereo not given)
active: growth inhibition [4] 89%
inactive: growth inhibition [1] 29% | inhibition [2] 22% | inhibition [3] -3% | outcome [5] | outcome [6] | outcome [7] | outcome [8]

Cc1cccc(NC(=O)N(Cc2cc3cc(C)cc(C)c3[nH]c2=O)C2CC2)c1
active: growth inhibition [1] 94% | growth inhibition [4] 97%
inactive: inhibition [2] 3% | inhibition [3] 2% | outcome [5] | outcome [6] | outcome [7] | outcome [8]

Cc1cccc2[nH]c(-c3ccc(-c4cccc(NC(=O)c5cncn5C)c4)s3)nc12
active: growth inhibition [4] 103%
inactive: growth inhibition [1] 16% | inhibition [2] 13% | inhibition [3] -5% | outcome [5] | outcome [6] | outcome [7] | outcome [8]

CS(=O)(=O)CCNc1nccc(N2CCc3ncnc(Nc4ccc(OCc5cccc(F)c5)c(Cl)c4)c3C2)n1
active: growth inhibition [1] 100% | growth inhibition [4] 101%
inactive: inhibition [2] 8% | inhibition [3] -4% | outcome [5] | outcome [6] | outcome [7] | outcome [8]

NC(=O)Nc1ccc2c(Nc3ccc(OCc4ccccc4)cc3)ncnc2c1
inactive: growth inhibition [1] 20% | inhibition [2] -1% | inhibition [3] 3% | outcome [5] | outcome [6] | outcome [7] | outcome [8]
active: growth inhibition [4] 84%

CC(C)(C)c1ccc(CN2CCC(NC(=O)c3ccc(-c4cccc(F)c4)s3)CC2)cc1
active: growth inhibition [4] 92%
inactive: growth inhibition [1] 24% | inhibition [2] 35% | inhibition [3] 0% | outcome [5] | outcome [6] | outcome [7] | outcome [8]

CN(C)[C@@H]1C(=O)C(C(N)=O)=C(O)[C@@]2(O)C(=O)C3=C(O)c4c(O)ccc(C#Cc5ccccn5)c4C[C@H]3C[C@@H]12
inactive: inhibition [2] 17% | inhibition [3] -6% | outcome [5] | outcome [6] | outcome [7] | outcome [8]
active: growth inhibition [1] 75% | growth inhibition [4] 92%

NC(=O)c1cccc(CN2Cc3ccccc3OC3(CCN(Cc4c[nH]c5cnccc45)CC3)C2)c1
active: growth inhibition [4] 94%
inactive: growth inhibition [1] 2% | inhibition [2] 9% | inhibition [3] -2% | outcome [5] | outcome [6] | outcome [7] | outcome [8]

CN(C)c1ccc(-c2ccc(C(=O)NC3CCN(Cc4ccccc4F)CC3)s2)cc1
active: growth inhibition [4] 88%
inactive: growth inhibition [1] 19% | inhibition [2] 30% | inhibition [3] -4% | outcome [5] | outcome [6] | outcome [7] | outcome [8]

c1cncc(-c2cc(N3CCCCC3)nc(-c3ccncc3)n2)c1
inactive: growth inhibition [1] 46% | inhibition [2] 18% | inhibition [3] 2% | outcome [5] | outcome [6] | outcome [7] | outcome [8]
active: growth inhibition [4] 99%

O=C(CC(=O)C(F)(F)F)c1ccccc1[N+](=O)[O-]
inactive: inhibition [3] -6% | outcome [5] | outcome [6] | outcome [7] | outcome [8]
active: growth inhibition [1] 95% | inhibition [2] 65% | growth inhibition [4] 97%

CCOC(=O)c1ccc(OCc2ccc(-c3ccccc3)cc2)cc1
inactive: growth inhibition [1] -1% | inhibition [2] 18% | inhibition [3] 3% | outcome [5] | outcome [6] | outcome [7] | outcome [8]
active: growth inhibition [4] 96%

CN(C)c1ccc(-c2ccc(C(=O)NC3CCN(Cc4ccc(F)cc4)CC3)s2)cc1
active: growth inhibition [4] 87%
inactive: growth inhibition [1] 19% | inhibition [2] 34% | inhibition [3] -1% | outcome [5] | outcome [6] | outcome [7] | outcome [8]

Cc1nc2ccccc2n1C1C[C@H]2CC[C@@H](C1)N2CCCC1(c2ccccc2)CCN(C(=O)OCc2ccccc2)CC1 (stereo not given in full)
active: growth inhibition [4] 90%
inactive: growth inhibition [1] 29% | inhibition [2] 46% | inhibition [3] -4% | outcome [5] | outcome [6] | outcome [7] | outcome [8]

NC(=O)CNC(=O)CCCN=C(N)N
active: growth inhibition [4] 101%
inactive: growth inhibition [1] -2% | inhibition [2] 20% | inhibition [3] 5% | outcome [5] | outcome [6] | outcome [7] | outcome [8]

Oc1ccc(CCNc2nc(NCc3cccc(OCc4cccc(F)c4)c3)nc(N3CCNCC3)n2)cc1
active: growth inhibition [4] 86%
inactive: growth inhibition [1] -7% | inhibition [2] 27% | inhibition [3] -3% | outcome [5] | outcome [6] | outcome [7] | outcome [8]

CCCN(CCC)CCCNc1ccc(C(=O)Nc2ccc(OCC)cc2)cc1[N+](=O)[O-]
active: growth inhibition [4] 89%
inactive: growth inhibition [1] 2% | inhibition [2] 7% | inhibition [3] -4% | outcome [5] | outcome [6] | outcome [7] | outcome [8]

Cc1cccn2c(=O)c3cc(C(=O)NC(C)c4ccccc4)c(=N)n(CCN4CCOCC4)c3nc12 (stereo not given)
inactive: growth inhibition [1] 5% | inhibition [2] 6% | inhibition [3] 4% | outcome [5] | outcome [6] | outcome [7] | outcome [8]
active: growth inhibition [4] 101%

O=C(Cc1cnc[nH]1)Nc1cccc(-c2cccc(-c3nc4ccccc4[nH]3)c2)c1
inactive: inhibition [2] 24% | inhibition [3] -2% | outcome [5] | outcome [6] | outcome [7] | outcome [8]
active: growth inhibition [1] 60% | growth inhibition [4] 97%

C/C=C/COc1ccc2ccccc2c1CNCCCCCCCCNCc1c(OC/C=C/C)ccc2ccccc12
inactive: inhibition [3] 3% | outcome [5] | outcome [6] | outcome [7] | outcome [8]
active: growth inhibition [1] 86% | inhibition [2] 100% | growth inhibition [4] 87%

COc1ccc2ccc(F)c(CC(=O)N3CCOC(CNCc4cccc(-c5ccsc5)n4)C3)c2n1 (stereo not given)
active: growth inhibition [4] 92%
inactive: growth inhibition [1] 1% | inhibition [2] 1% | inhibition [3] 3% | outcome [5] | outcome [6] | outcome [7] | outcome [8]

C[C@@H](C(N)=O)N1CCCCC1c1ccc(OCc2cccc(F)c2)cc1 (stereo not given in full)
inactive: inhibition [3] 9% | outcome [5] | outcome [6] | outcome [7] | outcome [8]
active: growth inhibition [1] 96% | inhibition [2] 79% | growth inhibition [4] 84%

CC(=O)N1N=C(c2ccccc2)Sc2c1nc(-c1ccc(Cl)cc1)n2C(C)=O
inactive: growth inhibition [1] 18% | inhibition [2] -1% | inhibition [3] 0% | outcome [5] | outcome [6] | outcome [7] | outcome [8]
active: growth inhibition [4] 94%

COc1cccc2cc(C(=O)N[C@@H](CC(C)C)C(=O)N[C@H](/C=N/NC(=O)N3CCN(C)CC3)CCc3ccccc3)oc12
inactive: inhibition [2] 1% | inhibition [3] 4% | outcome [5] | outcome [6] | outcome [7] | outcome [8]
active: growth inhibition [1] 73% | growth inhibition [4] 85%

CCN(CC)c1nc(Nc2cc(C)ccc2C)nc(Nc2ccccc2O)n1
active: growth inhibition [1] 99% | growth inhibition [4] 101%
inactive: inhibition [2] -9% | inhibition [3] 2% | outcome [5] | outcome [6] | outcome [7] | outcome [8]

O=C(CCc1cnc[nH]1)Nc1ccc(-c2ccc(-c3nc4ccccc4[nH]3)cc2)cc1
active: growth inhibition [1] 70% | growth inhibition [4] 98%
inactive: inhibition [2] 46% | inhibition [3] 0% | outcome [5] | outcome [6] | outcome [7] | outcome [8]

O=C(Nc1cccc(CN2CCCN(Cc3ncc[nH]3)CC2)c1)c1ccc2ccccc2c1
active: growth inhibition [4] 100%
inactive: growth inhibition [1] 2% | inhibition [2] 13% | inhibition [3] -1% | outcome [5] | outcome [6] | outcome [7] | outcome [8]

CCN(CCCN1CCCCC1)c1nccc(Nc2ccc(Cl)cc2)n1
inactive: inhibition [2] 19% | inhibition [3] -1% | outcome [5] | outcome [6] | outcome [7] | outcome [8]
active: growth inhibition [1] 63% | growth inhibition [4] 89%

Cc1ccc(Nc2nc3cc(N(C)c4ccnc(Nc5cccc(CS(C)(=O)=O)c5)n4)ccc3o2)cc1
inactive: growth inhibition [1] 16% | inhibition [2] -19% | inhibition [3] 3% | outcome [5] | outcome [6] | outcome [7] | outcome [8]
active: growth inhibition [4] 90%

C[C@@H](NC(=O)NC(CCN1CCC2(CC1)CN(S(C)(=O)=O)c1ccccc12)c1ccc(Cl)c(Cl)c1)c1ccccc1 (stereo not given in full)
inactive: inhibition [2] 15% | inhibition [3] 3% | outcome [5] | outcome [6] | outcome [7] | outcome [8]
active: growth inhibition [1] 88% | growth inhibition [4] 92%

CNC(=O)COc1cc(C)c(C2CCN(CCCCNC(=O)c3ccc(-c4ccc(C(F)(F)F)cc4)cc3)CC2)cc1C
inactive: inhibition [2] 38% | inhibition [3] 4% | outcome [5] | outcome [6] | outcome [7] | outcome [8]
active: growth inhibition [1] 72% | growth inhibition [4] 100%

c1ccc(OCCOc2ccc(Nc3ccnc4cc5ccccc5cc34)cc2)cc1
active: growth inhibition [1] 96% | growth inhibition [4] 102%
inactive: inhibition [2] 44% | inhibition [3] 7% | outcome [5] | outcome [6] | outcome [7] | outcome [8]

CCC(C)c1ccc(NC(=O)Nc2ccnc3ccccc23)cc1 (stereo not given)
active: growth inhibition [4] 98%
inactive: growth inhibition [1] 42% | inhibition [2] 27% | inhibition [3] -2% | outcome [5] | outcome [6] | outcome [7] | outcome [8]

Cc1cccc(NC(=O)c2cnc(N3CCN(c4ccncc4)CC3)c(Cl)c2)c1
active: growth inhibition [1] 54% | growth inhibition [4] 100%
inactive: inhibition [2] 36% | inhibition [3] -2% | outcome [5] | outcome [6] | outcome [7] | outcome [8]

C[C@H](Cc1ccc(OCCCCCCOc2ccc(C[C@@H](C)NC(=O)[C@H](O)c3cccc(Cl)c3)cc2)cc1)NC[C@H](O)c1cccc(Cl)c1
inactive: inhibition [2] 39% | inhibition [3] -3% | outcome [5] | outcome [6] | outcome [7] | outcome [8]
active: growth inhibition [1] 99% | growth inhibition [4] 99%

COc1cc(Nc2nccc(Nc3ccc4c(C)[nH]nc4c3)n2)cc2ccccc12
active: growth inhibition [1] 82% | growth inhibition [4] 102%
inactive: inhibition [2] 13% | inhibition [3] 5% | outcome [5] | outcome [6] | outcome [7] | outcome [8]
